The list is not random: actives were taken first. Their share in the collection is about 3.5%.
GPR151 activ: activates the human receptor GPR151; 650,000 compounds, 1% hits; AID 1508602; activation, % at 11.2 µM; PathHunter beta-arrestin GPR151 cells, luminescence; in the data active = activation above about 4.9%;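 also: 0% = median of compound wells and 100% = cells with positive control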
FBW7 act: human FBW7 E3 ligase activation, primary screen; AlphaScreen FBW7–phospho-cyclin E peptide binding, activator screen; 650,000 compounds, 0.13% hits; normalized activity (activation), % at 26.1 µM; Q969H0; AID 1259310; in the data active = normalized activity above about 1.9%;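 also: purified mutant Fbw7 with reduced substrate affinity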
Target sequence (Q969H0 whole entry, looked up): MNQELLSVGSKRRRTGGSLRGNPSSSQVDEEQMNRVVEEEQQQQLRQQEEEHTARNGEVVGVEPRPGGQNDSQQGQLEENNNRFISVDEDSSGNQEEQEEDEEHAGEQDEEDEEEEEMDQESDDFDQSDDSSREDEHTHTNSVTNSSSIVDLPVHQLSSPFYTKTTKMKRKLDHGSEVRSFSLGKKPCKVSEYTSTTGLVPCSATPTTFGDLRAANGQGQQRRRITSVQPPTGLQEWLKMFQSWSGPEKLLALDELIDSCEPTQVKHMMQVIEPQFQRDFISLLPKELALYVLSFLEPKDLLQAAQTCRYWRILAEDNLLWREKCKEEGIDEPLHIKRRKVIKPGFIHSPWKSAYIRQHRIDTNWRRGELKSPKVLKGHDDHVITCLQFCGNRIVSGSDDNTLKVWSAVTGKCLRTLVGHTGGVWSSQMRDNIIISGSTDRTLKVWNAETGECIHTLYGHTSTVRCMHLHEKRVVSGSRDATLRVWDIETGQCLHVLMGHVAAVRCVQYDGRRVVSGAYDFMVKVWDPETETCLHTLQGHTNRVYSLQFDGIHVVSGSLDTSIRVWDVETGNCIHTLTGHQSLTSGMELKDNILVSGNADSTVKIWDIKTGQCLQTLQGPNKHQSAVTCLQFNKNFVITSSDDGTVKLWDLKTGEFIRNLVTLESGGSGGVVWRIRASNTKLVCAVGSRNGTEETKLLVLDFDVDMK
MITF primary: inhibitors of human MITF. AlphaScreen MITF homodimerization, bead proximity signal. 650,000 compounds, 0.91% hits. AID 1259374. inhibition, % at 2.6 µM. O75030; in the data active = inhibition above about 50%;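 also: 0% = vehicle wells with protein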
TEAD-YAP inh: TEAD-YAP interaction inhibition | HEK-TIYL cells, TEAD-Gal4/YAP UAS-luciferase luminescence | inhibition, % at 9.12 µM | 640,000 compounds, 1.4% hits | AID 1259422; in the data active = inhibition above about 32%;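 also: 0% = median of test compound wells and 100% = reference inhibitor wells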
The depositor's hits bear a star.

SMILES | GPR151 activ | FBW7 act | MITF primary | TEAD-YAP inh
O=C(C1CN(Cc2ccc3c(c2)OCO3)CCN1C(=O)C1CC1)N1CCOCC1 (configuration not stated) | -0.9 | 0.0 | 3.6 | -1.4
COc1cc(-c2cn[nH]c2)cc2c(=O)[nH]c([C@H](N)Cc3cccc(F)c3)nc12 | -1.2 | -0.4 | -1.9 | 71.6*
O=c1nc(N/N=C/C=C/c2ccccc2)cn[nH]1 | -2.9 | -0.1 | 7.3 | 50.4*
COc1ccc(C(=O)Nc2nc3c(s2)CCCC3)c(OC)c1OC | -1.6 | 0.6 | 7.6 | 62.4*
C=CCOCC(O)Cn1c(NCCO)nc2c1c(=O)[nH]c(=O)n2C (configuration not stated) | -0.3 | 0.1 | 6.1 | 2.6
Cn1c(-c2cccc([N+](=O)[O-])c2)cnc1NCc1cccc([N+](=O)[O-])c1 | -1.0 | -0.3 | 37.6 | 7.5
COc1ccc(N2C(=O)c3ccccc3NC2c2cccc([N+](=O)[O-])c2)cc1 (configuration not stated) | -1.2 | 0.6 | 17.3 | -23.1
O=C(CSCC(=O)N1CCc2ccccc2C1)Nc1nc(-c2cccs2)cs1 | 1.7 | -0.1 | 8.3 | -1.9
O=C(COc1ccc([N+](=O)[O-])cc1)NCc1ccc2c(c1)OCO2 | -0.7 | 0.0 | 1.8 | -5.0
COCCNC(=O)C(=O)N/N=C/c1ccccc1O | -1.3 | -1.7 | 53.3* | -2.2
CCN(CC)c1ccc2cc(-c3nc4ccccc4n3C)c(=O)oc2c1 | 0.5 | 0.7 | -1.6 | 32.6*
c1cc(-n2cnc(N3CCOCC3)n2)ccc1Nc1ncc2ccc(N3CCOCC3)cc2n1 | 2.0 | -0.1 | -0.7 | 0.6
O=C(/C=C/c1ccc(F)cc1)Nc1ccccn1 | -8.2 | 0.2 | 10.6 | 56.6*
C=C(C)CNC(=S)Nc1nccs1 | 2.0 | 0.0 | -3.6 | 1.3
Cc1nc(Nc2cc(Nc3ccccn3)c(C(F)(F)F)cn2)cc(-c2cncnc2)n1 | -0.3 | -0.1 | 15.8 | 32.0*
Cc1nc(NCc2ccco2)c2c3c(sc2n1)CCCC3 | -0.5 | 0.1 | 4.5 | -5.7
O=C(Cc1cccs1)NCCCCCCNC(=O)Cc1cccs1 | -0.4 | 0.0 | 3.4 | -4.2
CC(C)CC(=O)Nc1ccc2nn(-c3ccccc3)nc2c1 | -0.5 | 3.0* | 10.4 | -49.4
CCCc1ccc(/C=C/c2ccccc2)nc1 | -3.8 | 0.2 | 15.7 | 33.6*
COC(=O)c1cccc(-n2c(C)cc(/C=C(/C#N)C(=O)NCc3ccco3)c2C)c1 | 0.3 | -0.2 | 17.8 | 21.3
CC(C)(C)c1ccc(C(=O)NCCOc2ccccc2F)cc1 | -0.9 | 0.5 | 3.9 | 59.3*
CCOC(=O)N1CCc2c(sc(NC(=O)c3ccccc3Br)c2C#N)C1 | 4.7 | -0.1 | -3.9 | 53.3*
CCOc1cc(C(Nc2cc(C)ccn2)c2ccc3cccnc3c2O)ccc1OCc1ccccc1 (configuration not stated) | -0.1 | -0.1 | 7.1 | 80.3*
CN1CCN(C(=O)c2ccc(-c3nc(NCCN4CCOCC4)c4ncn(-c5ccsc5)c4n3)cc2)CC1 | -2.1 | -0.1 | 16.0 | 23.1
CCCOC(=O)c1ccc(NC(=O)c2ccc3c(c2)OCCO3)cc1 | -1.1 | -0.1 | -2.1 | 41.3*
SMILES | GPR151 activ | FBW7 act | MITF primary | TEAD-YAP inh
Cc1cc(C)nc(/N=C(\N)Nc2ccc(CC(=O)OC(C)C)cc2)n1 | 0.7 | 0.1 | -5.5 | 40.0*
CCc1c(C)sc(NC(=O)C2C3C=CC(C3)C2C(=O)O)c1C(=O)OC (configuration not stated) | -1.7 | 0.0 | 12.0 | 31.9*
COc1ccc(CCNSc2ccccc2[N+](=O)[O-])cc1OC | 0.0 | 0.4 | -2.5 | 0.8
O=C(Nc1cc(C(F)(F)F)ccc1Cl)c1ccc(F)c([N+](=O)[O-])c1 | -0.2 | 0.0 | 7.3 | 1.5
CCOc1ccc(-n2cc3c(C)nn(-c4ccccc4)c3nc2=O)cc1 | 0.0 | 0.0 | 4.5 | 17.0
Cc1cccc(-n2c(O)c(/C=N/NC(=O)c3ccccc3Cl)c3ccccc3c2=O)n1 | -0.8 | 0.1 | 2.6 | -3.2
Oc1ccc2cc(Br)ccc2c1Br | -0.1 | 2.1* | 24.1 | -5.6
CCC(=O)Nc1ccc(S(=O)(=O)N2CCCCC2)cc1 | 0.0 | -0.1 | 7.7 | 4.9
C[C@@H](O)C(=O)N1CCN(c2ccc3[nH]ncc3c2)CC1 | -0.8 | 0.1 | -3.2 | -3.8
O=C(COc1ccc(Cl)cc1)Nc1cccc(NC(=O)c2ccco2)c1 | -1.4 | 0.0 | 7.9 | 47.1*
Cc1ccccc1-n1ncc2c(NCc3ccc(F)cc3)ncnc21 | -0.5 | 0.0 | 0.8 | -4.2
O=C1CC(c2ccccc2)CC(O)=C1C=NCc1ccc2c(c1)OCO2 (configuration not stated) | 0.2 | -0.1 | -7.2 | 37.8*
COc1cc(NS(=O)(=O)c2ccc3c(c2)NC(=O)CC(=O)N3)cc(OC)c1 | -0.8 | -0.1 | -14.6 | -0.5
CCOc1ccc(C2=C/C(=C\c3cccs3)C(=O)O2)cc1 | 0.3 | -0.1 | -0.6 | -18.3
Cc1ccc(-n2c3c(cc(C(=O)Nc4cccc(F)c4)c2=O)C(=O)CCC3)cc1 | -0.9 | -0.1 | 2.3 | -0.8
O=C1NC2=C(C(=O)OC2)C(c2ccc(F)c(F)c2)N1 (configuration not stated) | 2.3 | -0.1 | -1.5 | 8.6
O=C(O)c1cc(N2C(=O)/C(=C\c3cccs3)SC2=S)ccc1O | -1.1 | -0.1 | -1.3 | 3.6
CCN1CCc2c(sc(NC(C)=O)c2-c2nc3ccccc3s2)C1 | 0.4 | 0.1 | 9.6 | 68.6*
Cc1ccccc1Nc1nc(Cl)nc(Nc2ccccc2C)n1 | 0.8 | -0.2 | 4.8 | 44.9*
COc1cccc2sc(N(C)c3ccccc3)nc12 | -2.1 | -0.1 | -4.0 | 46.8*
CC1(C)NC(=O)N(CC(O)COc2ccc3ccccc3c2Br)C1=O (configuration not stated) | 2.6 | -0.1 | -5.5 | -12.9
c1ccc(-c2cc(NCCCN3CCOCC3)nc(-c3ccccn3)n2)nc1 | -0.9 | -0.8 | 116.9* | 64.2*
CCCCCn1c(SCC(=O)N2CCCC2)nc2cc(C(=O)NCc3ccco3)ccc2c1=O | -0.1 | -0.1 | 0.6 | 10.4
Cn1c(=O)[nH]c(N2CCC3(CC2)OCCO3)c(Cc2ccc(Br)cc2)c1=O | -0.4 | 0.1 | 25.3 | 7.3
NC(=O)c1ccc(NC(=O)CCCc2nc(-c3ccccc3)no2)cc1 | 1.2 | 0.4 | 7.4 | -10.8
SMILES | GPR151 activ | FBW7 act | MITF primary | TEAD-YAP inh
Cc1cccc(OCCCC(=O)Nc2nc3ccccc3[nH]2)c1 | 1.5 | 0.5 | 6.0 | 70.8*
Cc1cc(C)nc(/N=C(\N)Nc2cccc(OCc3ccccc3)c2)n1 | 1.2 | -0.3 | 7.3 | 49.6*
COc1cc(CNc2ccc(-c3cccc(C(C)=O)c3)cn2)cc(OC)c1OC | 2.0 | -0.1 | 12.8 | 34.1*
COc1ccc2[nH]c3nc4cc(C)c(C)cc4nc3c2c1 | 0.3 | -0.1 | -3.4 | 42.7*
C=CCN(CC=C)S(=O)(=O)c1ccc(N2C(=O)c3ccccc3C2=O)c2ccccc12 | -1.3 | 0.8 | 13.2 | 10.2
Nc1nc2ccc(Cc3ccc4nc(N)sc4c3)cc2s1 | -1.3 | 0.1 | 10.1 | 41.3*
COC(=O)c1ccc2c(c1)S(=O)(=O)N(CCN(C)C)C2=O | -0.8 | 0.4 | -5.4 | 0.4
O=[N+]([O-])c1ccc(Sc2nnnn2-c2ccccc2)c2ccncc12 | -0.6 | -0.2 | 4.4 | 49.8*
